Laboratory results: PubChem BioAssay (NCATS)
Some of the results follow. Entries that show only a call come without a potency. Inconclusive results are not listed. Active and inactive are the calls of the source. Calls come from the whole dose curve.
Potency is the fitted concentration of half-maximal effect.

The molecules below were run against Papain (Carica papaya) (UniProt P00784) (assay: Selectivity profile for inhibitors of NSP2Pro chikungunya virus (CHIKV): Papain Counterscreen (AID 1964104)). Conditions: purified papain protease activity, enzymatic inhibition; series mostly up to 51 µM.
Sequence of Papain (Carica papaya) (P00784 whole entry, looked up): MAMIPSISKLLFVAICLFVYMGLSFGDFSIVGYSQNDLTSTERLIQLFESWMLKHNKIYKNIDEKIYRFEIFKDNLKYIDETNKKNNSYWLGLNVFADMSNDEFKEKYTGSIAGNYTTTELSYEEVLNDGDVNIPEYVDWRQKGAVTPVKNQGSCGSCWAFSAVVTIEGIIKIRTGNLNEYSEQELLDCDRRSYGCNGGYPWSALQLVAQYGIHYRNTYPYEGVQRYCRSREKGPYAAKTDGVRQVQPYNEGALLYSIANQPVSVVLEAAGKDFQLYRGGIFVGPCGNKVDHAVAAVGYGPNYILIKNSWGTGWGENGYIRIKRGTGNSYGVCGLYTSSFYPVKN
Text: PI: Natalia J. Martinez Ph.D.
National Center for Advancing Translational Sciences (NCATS),
National Institute of Health (NIH), Rockville, Maryland
Chikungunya virus (CHIKV) is a mosquito-borne RNA virus that has emerged as one of the most important global arboviral threats in the last decade. Although the first CHIKV vaccine has recently been FDA approved for use in healthy adults at increased risk, to date, there are no available antiviral drugs for CHIKV infection. CHIKV nsP2 protease plays a crucial role in the processing of the viral polypeptide precursor to release enzymes required for viral replication, thus making it a promising drug target for antiviral discovery. Here, we established a high-throughput pipeline to identify small molecule inhibitors of nsP2 proteolytic activity. The pipeline is composed of a suite of 1,536-well in vitro assays to support quantitative high-throughput (qHTS) screening campaigns. Specifically, we developed a fluorescence resonance energy transfer (FRET)-based assay using a fluorogenic peptide substrate encompassing an endogenous cleavage site and purified recombinant protease domain (nsP2pro). Using this assay, we interrogated ~37,000 small molecules, including those in drug repurposing libraries as well as chemically diverse and medicinal chemistry-friendly compounds. Hits were selected for follow-up validation against full-length nsP2 and an additional peptide. FRET-based 1,536-well assays for papain, hepatitis C virus NS3-4A, and human furin proteases were implemented to characterize compound selectivity. […] Novel compounds were identified to be potential nsP2 inhibitors and molecular docking analyses were performed to explain the binding mode of selected hits. In vitro antiviral activity was evaluated for a subset of compounds using a high-throughput CHIKV infection assay. To our knowledge, the pipeline presented here is unprecedented for CHIKV antiviral discovery research.
PROTOCOL TABLE (as described by Inglese J, Shamu CE and Guy RK. 2007)
SEQUENCE No. (e.g., 1, 2, 3, etc.); […] (e.g., Cells, Incubation, Reagent, etc.); VALUE; DESCRIPTION.
1a; Reagent; 3 uL; Papain in assay buffer.
1b; Reagent; 3uL; Assay buffer
2; Compound; 17 nL; Echo 655 acoustic dispenser (Beckman Coulter).
3; Incubation; 15 min; room temperature in the dark.
4: Reagent; 1 uL; Z-FR-AMC in assay buffer.
5; Incubation; 15 sec, 271g; centrifugation.
6; Detection; Fluorescence; time 0, Viewlux microplate reader (PerkinElmer) 355 nm excitation, 460 nm emission
7; Incubation; 10 min; room temperature
8; Detection; Fluorescence; time 10; ViewLux microplate reader (PerkinElmer), 355 nm excitation, 460 nm emission.
NOTES (numbers refer to sequence numbers above).
1a. Medium-binding black solid-bottom Greiner plates (cat. 789176-F). Dispense 3 uL of 1.33X papain in assay buffer (100 mM sodium acetate, pH 5.5, 5 mM dl-cysteine, 0.01% Tween-20 v/v) to columns 1, 2, 5-48 via Wako/Kalypsys dispenser. Papain (cat. P4762, Sigma) was dispensed to produce 5 nM final concentration. Enzyme solution kept on ice during experiment. Prepare papain as 50% glycerol (v/v) at final concentration of 10 mg/mL (427 uM, 100 U/mL). Sources: microplates (Greiner 789176-F), papain (Sigma P4762), sodium acetate (Bioworld 40120009-2), cysteine (Sigma 861677), Tween-20 (Sigma P1379), water (GIBCO 10977-015; Gibco).
1b. Dispense 3 uL of assay buffer (100 mM sodium acetate, pH 5.5, 5 mM dl-cysteine, 0.01% Tween-20 v/v) to columns 3 and 4 via Wako/Kalypsys dispenser. Assay buffer solution kept on ice during experiment.
2. Compound addition by single pin transfer (17 nL) using Wako pintool. Compound solutions in source plate: 169 nM to 10 mM DMSO stock solutions. Final concentrations: 0.664 nM to 39.2 uM, respectively. Final DMSO concentration: 0.5% (v/v).
3. RT incubation. Kalypsys lids used as microplate coverings. Protected from light.
4. […]
For `COC([CH2][Hg])CNC(=O)c1ccccc1OCC(=O)O` (stereo unspecified), the Potency was “inactive”. `Cn1nnnc1Sc1ncnc2n[nH]c(-c3cccc(S(C)(=O)=O)c3)c12` was tested, and the Potency was “inactive”. For `C[C@@H]1C[C@@H](O)[C@@]23CO[C@]2(CO)C[C@@H](O)CC3[C@@]12CC(c1ccoc1)OC2=O` (stereo partly specified), the Potency was “inactive”. With `Cc1ccc(N[S+](=O)([O-])c2cc3c(cc2N[C@@H](C)CO)NC(=O)CC3)cc1N[C@@H](C)CO` the Potency was “inactive”. `CCOc1ccc(N(Cc2ccccc2)C(=O)c2nc(S(C)(=O)=O)ncc2Cl)cc1` was tested, and the Potency was “inactive”. `CCc1ccccc1NC(=O)c1cnn(-c2ccc(F)cc2)c1C1CCNCC1` was tested, and the Potency was “inactive”. `CCOc1ccc(NC(=O)c2c(NC(=O)Cc3ccccc3)sc3c2CCC(C)C3)cc1` (stereo unspecified) was tested, and the Potency was “inactive”. `CC(=O)N[C@@H](C(=O)O[C@H]1CCC(C)(C)[C@@H]2CCC3=C(COC3=O)[C@@]12C)C(C)C` was tested, and the Potency was “inactive”. For `C[C@@H]1O[C@@H](O[C@@H]2[C@@H](O)[C@H](OCCc3ccc(O)c(O)c3)O[C@H](CO[C@@H]3O[C@H](CO)[C@@H](O)[C@H](O)[C@H]3O)[C@H]2OC(=O)/C=C/c2ccc(O)c(O)c2)[C@H](O)[C@H](O)[C@H]1O`, the Potency was “inactive”. For `CCOc1ccc(NC(=O)c2c(NC(=O)Cc3ccccc3)sc3c2CCCCC3)cc1`, the Potency was “inactive”. With `C[C@@H]1[C@H](O)[C@@H]2OC(=O)C3=C2[C@H](CCC3)[C@@]12C[C@@H](c1ccoc1)OC2=O` the Potency was “inactive”. With `Oc1ccc(OC2CCCCO2)cc1` (stereo unspecified) the Potency was “inactive”. `Cc1c(S(=O)(=O)O)oc2c1C(=O)C(=O)c1c-2ccc2c1CCCC2(C)C` was tested, and the Potency was 18.3 µM (active). `O=C(O)c1cccc(-n2[nH]c(-c3ccccc3)cc2=O)c1` was tested, and the Potency was “inactive”. In the case of `CO[C@]1(NC(=O)CSC(F)F)C(=O)N2C(C(=O)O)=C(CSc3nnnn3CCO)CO[C@H]21`, the Potency is reported as 6.51 µM (active). For `CCC(C)C(=O)OC1C(C)C2(O)C(C=C(CO)CC3(O)C(=O)C(C)=CC32)C2C(C)(C)C12OC(=O)C(C)C` (stereo unspecified), the Potency was “inactive”.
